# Source: PubChem BioAssay (NCATS)
# Records with an inconclusive call do not appear. Where a call stands in place of a potency, no number is given. Unmarked numbers belong to inactive results. Calls of active or inactive are those of the source. Unless noted, the call rests on the fitted dose curve; in most records, active means well fitted curve in the direction sought with a large enough effect; inconclusive means small, poorly fitted or top-dose-only effect, or another doubt; inactive means no such curve, though single readings can be large; an effect the other way counts as inactive or inconclusive.
# Experiments:
# [1] = A High-Content qHTS Against Drug Library for the Identification of Small Molecules that Inhibit DYT1 Early Onset Primary Dystonia-Associated Cell Pathology (AID 1645839; calls by dose curve; further: potency means the concentration at half of the fitted maximal effect); details: HEK293 Flp-In EGFP-delE TorsinA, punctate imaging, 48 h; series mostly up to 46.1 µM
# Method in brief: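 High-content imaging quantified EGFP-TorsinA mislocalization in HEK293-derived cells inducibly expressing DYT1 mutant torsinA, after 48 h exposure to compound given together with tetracycline induction. Cell count served as a toxicity channel alongside %pathology.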
# [2] = molecular target: Cytochrome P450 2D6 (Homo sapiens) (UniProt P10635); assay: Cytochrome P450 family 2 subfamily D member 6 (CYP2D6) small molecule antagonists: luciferase biochemical (cell-free) qHTS assay (AID 1645840; active means well fitted curve in the direction sought with a large enough effect in the repeat runs; an effect the other way counts as inactive or inconclusive; further: nearly all actives have a fitted effect of over 55% in size; further: potency means the concentration at half of the fitted maximal effect); details: P450-Glo CYP2D6 enzyme, luciferin luminescence, 1 h; series mostly up to 57.4 µM
# Method in brief: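 P450-Glo CYP2D6 system: proluciferin substrate converted by enzyme to luciferin, read by luminescence proportional to activity. Enzyme-substrate mix with compound 10 min at room temperature, then NADPH regeneration 1 h before detection reagent.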
# [3] = molecular target: Cytochrome P450 2C9 (Homo sapiens) (UniProt P11712); assay: Cytochrome P450 family 2 subfamily C member 9 (CYP2C9) small molecule antagonists: luciferase biochemical (cell-free) qHTS assay (AID 1645842; active means well fitted curve in the direction sought with a large enough effect in the repeat runs; an effect the other way counts as inactive or inconclusive; further: nearly all actives have a fitted effect of over 55% in size; further: potency means the concentration at half of the fitted maximal effect); details: P450-Glo CYP2C9 enzyme assay, luciferin luminescence; series mostly up to 57.4 µM
# Method in brief: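 P450-Glo CYP2C9 system: proluciferin substrate with enzyme in mix containing 0.4% BSA, 10 min at room temperature, then NADPH regeneration solution added and incubated 1 h at 37C. Detection reagent stopped reaction; luminescence read after 20 min as RLU.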
# [4] = Primary qHTS for inhibitors of nuclear receptor binding SET domain protein 2 (NSD2) in an isogenic RCH-ACV NSD2 p.E1099K mutant (9B) (AID 1645876); details: RCH-ACV NSD2 E1099K (9B) viability, CellTiter-Glo, 72 h; series mostly up to 44.9 µM; further: nearly all actives have a fitted effect of over 70% in size; further: potency means the concentration at half of the fitted maximal effect
# [5] = Primary qHTS for inhibitors of nuclear receptor binding SET domain protein 2 (NSD2) in an RCH-ACV wild type WT cells (2C) (AID 1645877); details: RCH-ACV (leukaemia line) NSD2 WT (2C) viability, CellTiter-Glo, 72 h; series mostly up to 44.9 µM; further: nearly all actives have a fitted effect of over 70% in size; further: potency means the concentration at half of the fitted maximal effect
# [6] = NCATS anti-infectives library activity on HEK293 viability as a counter-qHTS vs the C. elegans viability qHTS (AID 1745854); details: HEK293 viability counter-screen; series mostly up to 41.8 µM;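 further: HEK293 cells exposed to compounds for 24 hr before the viability read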
# Method in brief: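 Counter-screen for cytotoxicity: HEK293, 24 hr, 37C, compounds up to 41.7 uM final (a dilution series, 1:5). Readout CellTiter-Glo luminescence, 10 min RT. Digitonin control, […] uM final.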
# [7] = molecular target: Rap guanine nucleotide exchange factor 3 (Homo sapiens) (UniProt O95398); assay: Confirmatory qHTS for antagonist of cAMP-regulated guanine nucleotide exchange factor 3 (EPAC1) (AID 1645880); details: EPAC1 Rap1B-BODIPY-GDP exchange, fluorescence; series mostly up to 115 µM; further: nearly all actives have a fitted effect of over 55% in size
# Method in brief: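 Released BODIPY-GDP fluoresces less than Rap1-bound BODIPY-GDP; the signal is followed at 480/540 nm at 5-min intervals over 30 min, after 5 min at room temperature. Reactions contain 100 nM EPAC1, 250 nM RAP1B-BODIPY-GDP and 50 uM GDP; results are normalized to ATA and DMSO.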
# [8] = molecular target: Rap guanine nucleotide exchange factor 3 (Homo sapiens) (UniProt O95398); assay: Confirmatory qHTS for agonist of cAMP-regulated guanine nucleotide exchange factor 3 (EPAC1) (AID 1645881); details: EPAC1 Rap1B BODIPY-GDP exchange fluorescence, 100% = cAMP control response; series mostly up to 154 µM;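 further: EPAC1 catalysed release of BODIPY-GDP from Rap1B seen as fluorescence loss; nearly all actives have a fitted effect of over 75% in size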
# [9] = molecular target: Rap guanine nucleotide exchange factor 4 (Homo sapiens) (UniProt Q8WZA2); assay: Confirmatory qHTS for agonist of cAMP-regulated guanine nucleotide exchange factor 4 (EPAC2) (AID 1645884); details: EPAC2 GEF activity, Rap1B-BODIPY-GDP fluorescence, percent relative to cAMP agonist control; series mostly up to 154 µM;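 further: nucleotide exchange releases bodipy-GDP from Rap1 and this lowers its fluorescence; nearly all actives have a fitted effect of over 65% in size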
# [10] = molecular target: Rap guanine nucleotide exchange factor 4 (Homo sapiens) (UniProt Q8WZA2); assay: Confirmatory qHTS for antagonist of cAMP-regulated guanine nucleotide exchange factor 4 (EPAC2) (AID 1645885); details: EPAC2 Rap1B-BODIPY-GDP exchange fluorescence, biochemical; series mostly up to 114 µM; further: nearly all actives have a fitted effect of over 25% in size
# [11] = Viability counterscreen for antagonist of constitutive androstane receptor (CAR) against the NCATS DSHEA and TCM libraries (AID 1794837); details: CAR reporter cell line viability counterscreen, qHTS; series mostly up to 40 µM;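 further: compound exposure lasted 24 h before viability reading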
# Method in brief: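 Cells: HepG2 line carrying CYP2B6 reporter and hCAR, seeded and attached 5 h. Then pin-transferred test substances plus agonist CITCO at 48 uM final; 24 h incubation; fluorogenic viability reagent, 1 h.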
# Cytochrome P450 2C9 (Homo sapiens), sequence (P11712 whole entry, looked up): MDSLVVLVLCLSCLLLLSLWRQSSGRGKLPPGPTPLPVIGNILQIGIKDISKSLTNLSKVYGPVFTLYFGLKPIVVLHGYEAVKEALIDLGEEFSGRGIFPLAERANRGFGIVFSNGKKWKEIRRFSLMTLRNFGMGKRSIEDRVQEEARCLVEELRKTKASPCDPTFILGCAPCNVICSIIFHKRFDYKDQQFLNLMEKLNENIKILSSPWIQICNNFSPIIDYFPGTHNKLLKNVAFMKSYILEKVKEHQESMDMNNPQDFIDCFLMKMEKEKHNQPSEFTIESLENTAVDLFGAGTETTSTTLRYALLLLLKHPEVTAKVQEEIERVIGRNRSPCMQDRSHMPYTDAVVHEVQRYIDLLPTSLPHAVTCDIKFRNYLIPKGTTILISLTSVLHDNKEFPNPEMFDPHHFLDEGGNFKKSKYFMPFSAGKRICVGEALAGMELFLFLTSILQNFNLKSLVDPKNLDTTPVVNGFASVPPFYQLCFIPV
# Cytochrome P450 2D6 (Homo sapiens), sequence (P10635 whole entry, looked up): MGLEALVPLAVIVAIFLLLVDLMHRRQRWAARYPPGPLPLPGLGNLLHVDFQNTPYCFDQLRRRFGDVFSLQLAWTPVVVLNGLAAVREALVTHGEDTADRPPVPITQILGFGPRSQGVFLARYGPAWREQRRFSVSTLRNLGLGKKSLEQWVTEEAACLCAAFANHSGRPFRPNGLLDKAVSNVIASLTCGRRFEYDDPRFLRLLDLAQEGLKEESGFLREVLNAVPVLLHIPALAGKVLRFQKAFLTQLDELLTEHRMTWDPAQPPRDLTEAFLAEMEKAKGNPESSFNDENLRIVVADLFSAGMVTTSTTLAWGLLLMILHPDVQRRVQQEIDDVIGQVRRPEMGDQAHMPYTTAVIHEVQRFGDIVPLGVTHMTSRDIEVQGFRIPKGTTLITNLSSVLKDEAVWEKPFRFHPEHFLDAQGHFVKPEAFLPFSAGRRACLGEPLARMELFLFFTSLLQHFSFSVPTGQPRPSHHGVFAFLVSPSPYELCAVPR
# Rap guanine nucleotide exchange factor 4 (Homo sapiens), sequence (Q8WZA2 whole entry, looked up): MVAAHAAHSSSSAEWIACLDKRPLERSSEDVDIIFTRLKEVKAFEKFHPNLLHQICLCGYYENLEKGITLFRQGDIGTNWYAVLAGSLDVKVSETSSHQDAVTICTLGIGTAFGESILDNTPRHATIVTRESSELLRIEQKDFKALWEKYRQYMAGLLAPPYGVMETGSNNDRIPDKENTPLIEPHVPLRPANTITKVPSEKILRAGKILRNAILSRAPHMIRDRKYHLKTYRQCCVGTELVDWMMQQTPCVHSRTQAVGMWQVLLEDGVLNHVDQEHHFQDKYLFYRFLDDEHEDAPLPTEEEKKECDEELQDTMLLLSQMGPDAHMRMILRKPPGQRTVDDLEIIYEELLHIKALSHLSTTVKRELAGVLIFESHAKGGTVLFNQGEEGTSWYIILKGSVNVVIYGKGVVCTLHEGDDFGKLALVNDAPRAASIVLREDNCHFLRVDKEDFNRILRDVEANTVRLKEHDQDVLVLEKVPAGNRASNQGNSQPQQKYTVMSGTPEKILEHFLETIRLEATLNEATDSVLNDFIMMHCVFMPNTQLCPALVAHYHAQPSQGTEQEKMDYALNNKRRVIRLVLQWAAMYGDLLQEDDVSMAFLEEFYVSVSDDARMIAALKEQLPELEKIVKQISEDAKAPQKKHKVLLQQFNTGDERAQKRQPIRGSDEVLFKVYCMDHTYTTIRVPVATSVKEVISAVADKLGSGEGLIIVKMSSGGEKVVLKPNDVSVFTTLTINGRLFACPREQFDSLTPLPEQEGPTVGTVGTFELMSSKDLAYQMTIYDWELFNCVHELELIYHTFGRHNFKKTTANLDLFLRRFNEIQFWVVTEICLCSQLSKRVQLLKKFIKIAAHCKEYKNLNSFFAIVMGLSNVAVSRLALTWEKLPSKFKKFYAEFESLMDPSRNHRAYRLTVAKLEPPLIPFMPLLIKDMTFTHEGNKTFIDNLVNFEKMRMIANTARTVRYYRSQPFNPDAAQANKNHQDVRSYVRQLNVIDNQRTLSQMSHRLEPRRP
# Rap guanine nucleotide exchange factor 3 (Homo sapiens), sequence (O95398 whole entry, looked up): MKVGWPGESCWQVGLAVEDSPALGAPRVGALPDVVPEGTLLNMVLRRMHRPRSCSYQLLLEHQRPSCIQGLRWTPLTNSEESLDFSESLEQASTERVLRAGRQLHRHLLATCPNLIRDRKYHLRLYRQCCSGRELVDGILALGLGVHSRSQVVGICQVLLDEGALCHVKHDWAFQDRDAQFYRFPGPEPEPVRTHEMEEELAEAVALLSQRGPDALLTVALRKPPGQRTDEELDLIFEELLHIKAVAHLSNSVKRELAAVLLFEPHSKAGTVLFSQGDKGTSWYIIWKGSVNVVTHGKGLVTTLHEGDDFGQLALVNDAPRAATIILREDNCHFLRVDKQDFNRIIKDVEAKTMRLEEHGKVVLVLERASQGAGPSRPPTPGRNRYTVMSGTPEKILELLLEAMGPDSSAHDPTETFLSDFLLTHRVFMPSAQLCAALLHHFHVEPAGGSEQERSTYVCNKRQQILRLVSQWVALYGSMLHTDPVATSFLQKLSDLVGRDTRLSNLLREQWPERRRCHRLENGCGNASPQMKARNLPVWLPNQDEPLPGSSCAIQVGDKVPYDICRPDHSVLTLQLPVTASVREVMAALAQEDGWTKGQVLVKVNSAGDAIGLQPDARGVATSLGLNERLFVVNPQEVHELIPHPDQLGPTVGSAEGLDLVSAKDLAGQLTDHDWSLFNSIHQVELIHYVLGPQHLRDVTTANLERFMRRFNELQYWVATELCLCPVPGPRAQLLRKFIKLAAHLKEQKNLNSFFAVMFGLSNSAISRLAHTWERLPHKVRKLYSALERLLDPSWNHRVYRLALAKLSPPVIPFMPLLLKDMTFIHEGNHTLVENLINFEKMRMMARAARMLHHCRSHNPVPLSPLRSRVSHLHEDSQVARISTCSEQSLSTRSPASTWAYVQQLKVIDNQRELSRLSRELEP
smiles,measurement,setting,value
CC(=O)NCCCCCC(=O)O,Potency,[1],inactive
same,Potency,[2],inactive
same,Potency,[3],inactive
same,Potency,[4],inactive
same,Potency,[5],inactive
C#C[C@]1(O)CC[C@H]2[C@@H]3CCC4=CC(=O)CC[C@@H]4[C@H]3CC[C@@]21CC,Potency,[1],inactive
same,Potency,[2],inactive
same,Potency,[3],12.3 µM (active)
same,Potency,[4],inactive
N=C(N)N1CCc2ccccc2C1,"% pathology change, negative = correction",[1],0.596% [at 4.63 µM]
same,"activity change, negative = inhibition",[2],3.13% [at 4.83 µM]
same,"activity change, negative = inhibition",[3],12.1% [at 4.83 µM]
same,"activity change, negative = viability loss",[4],-4.68% [at 4.96 µM]
same,"activity change, negative = cell killing",[5],-10.2% [at 4.96 µM]
CCCCNC(=O)NS(=O)(=O)c1ccc(N)cc1,Potency,[1],inactive
same,Potency,[2],inactive
same,Potency,[3],inactive
same,Potency,[4],inactive
same,Potency,[5],inactive
CCCN(CCC)S(=O)(=O)c1ccc(C(=O)O)cc1,Potency,[1],inactive
same,Potency,[2],inactive
same,Potency,[3],inactive
same,Potency,[4],inactive
same,outcome,[6],inactive
CC(=O)O[C@]1(C(C)=O)CC[C@H]2[C@@H]3C=C(C)C4=CC(=O)CC[C@]4(C)[C@H]3CC[C@@]21C,Potency,[1],inactive
same,Potency,[2],inactive
same,Potency,[3],12.3 µM (active)
same,Potency,[4],inactive
same,Potency,[5],inactive
same,outcome,[6],inactive
CC(=O)N[C@@H](CCC(=O)O)C(=O)O,Potency,[1],inactive
same,Potency,[2],inactive
same,Potency,[3],inactive
same,Potency,[4],inactive
Cc1cc(C)cc(OCC2CNC(=O)O2)c1 (centres undefined),Potency,[1],inactive
same,Potency,[2],inactive
same,Potency,[3],inactive
same,Potency,[4],inactive
same,Potency,[5],inactive
CC(=O)Oc1ccc(C)cc1,Potency,[1],inactive
same,Potency,[2],inactive
same,Potency,[3],inactive
same,Potency,[4],inactive
same,Potency,[5],inactive
Cl/C(=C\n1cncn1)c1ccc(Cl)cc1Cl,Potency,[1],inactive
same,Potency,[2],4.9 µM (active)
same,Potency,[3],11 µM (active)
same,Potency,[4],inactive
same,Potency,[5],inactive
same,Potency,[7],inactive
same,outcome,[8],inactive
same,outcome,[9],inactive
same,Potency,[10],inactive
FC(F)(F)C(F)(F)C(F)(F)C(F)(F)C(F)(F)C(F)(F)C(F)(F)C(F)(F)Br,Potency,[1],inactive
same,Potency,[2],inactive
same,Potency,[3],inactive
same,Potency,[4],inactive
CCc1ccc(C(=O)C(C)CN2CCCCC2)cc1 (centres undefined),Potency,[1],inactive
same,Potency,[2],0.871 µM (active)
same,Potency,[3],inactive
same,Potency,[5],23.7 µM (active)
NS(=O)(=O)c1ccc(Cl)c(S(N)(=O)=O)c1,Potency,[1],inactive
same,Potency,[2],inactive
same,Potency,[3],inactive
same,Potency,[4],inactive
same,Potency,[5],inactive
CCOc1ccc(NC(C)=O)cc1,Potency,[1],inactive
same,Potency,[2],inactive
same,Potency,[3],inactive
same,Potency,[4],inactive
same,Potency,[5],inactive
CC(=O)Nc1ccc(OC(=O)c2ccccc2OC(C)=O)cc1,Potency,[1],inactive
same,Potency,[2],15.5 µM (active)
same,Potency,[3],inactive
same,Potency,[4],inactive
same,Potency,[5],inactive
Cc1ccc(S(=O)(=O)NC(=O)NC2CCCC2)cc1,Potency,[1],inactive
same,Potency,[2],inactive
same,Potency,[3],inactive
same,Potency,[4],inactive
same,Potency,[5],inactive
CN(C)C(=O)Nc1ccc(Cl)c(Cl)c1,Potency,[1],inactive
same,Potency,[2],inactive
same,Potency,[3],inactive
same,Potency,[4],inactive
same,Potency,[5],inactive
Cc1cc(-c2ccccc2)nnc1NCCN1CCOCC1,Potency,[1],inactive
same,Potency,[2],4.9 µM (active)
same,Potency,[3],inactive
same,Potency,[4],inactive
same,Potency,[5],inactive
CC(=O)Nc1ccc(CC(=O)O)cc1,Potency,[1],inactive
same,Potency,[2],inactive
same,Potency,[3],inactive
same,Potency,[4],inactive
same,Potency,[5],inactive
CN1CCN(CCC(=O)N2c3ccccc3Sc3ccc(C(F)(F)F)cc32)CC1,Potency,[1],3.16 µM (active)
same,Potency,[2],0.0347 µM (active)
same,Potency,[3],inactive
same,Potency,[4],15 µM (active)
same,Potency,[5],23.7 µM (active)
CCN(CC)CCOC(=O)C1(c2ccccc2)CCCC1,Potency,[1],inactive
same,Potency,[2],2.19 µM (active)
same,Potency,[3],inactive
same,Potency,[4],inactive
same,Potency,[5],inactive
N[C@H](C(=O)O)[C@@H](O)c1ccc(O)c(O)c1,Potency,[1],inactive
same,Potency,[2],inactive
same,Potency,[3],inactive
same,Potency,[4],inactive
CCCCCCCCOc1ccc(C(=O)c2ccccc2)c(O)c1,Potency,[1],inactive
same,Potency,[2],inactive
same,Potency,[3],inactive
same,Potency,[4],inactive
same,Potency,[5],inactive
C[C@@H](O)[C@H]1C(=O)N2C(C(=O)O)=C([C@H]3CCCO3)S[C@H]12,Potency,[1],inactive
same,Potency,[2],inactive
same,Potency,[3],inactive
same,Potency,[4],inactive
same,Potency,[5],inactive
CCCCCCCCCCCCCCCC(=O)O,Potency,[1],inactive
same,Potency,[2],inactive
same,Potency,[3],inactive
same,Potency,[4],inactive
same,outcome,[11],inactive
O=C(O)c1ccc(S(=O)(=O)N(Cl)Cl)cc1,Potency,[1],inactive
same,Potency,[2],inactive
same,Potency,[3],inactive
same,Potency,[4],inactive
same,Potency,[5],inactive
Cc1cccc(C)c1NC(=O)c1ccccc1C(=O)O,Potency,[1],inactive
same,Potency,[2],inactive
same,Potency,[3],inactive
same,Potency,[4],inactive
same,Potency,[5],inactive
C[N+]12CCC(CC1)C(OC(=O)C(O)(c1ccccc1)c1ccccc1)C2 (centres undefined),Potency,[1],inactive
same,Potency,[2],15.5 µM (active)
same,Potency,[3],inactive
same,Potency,[4],inactive
